Experimental data as given in PubChem BioAssay (NCI).
“And” between values parts separate entries of the source, which are not always exact repeats. Identical values can stand only once. Compounds without any hit were thinned out: in the full panel of roughly 83,000, 20% have a hit.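 For each line, cells grew in 96-well plates with the test compound present at a single concentration for 48 hours.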 The source made the active and inactive calls. The calls were made as follows: active = growth percent below 10; inactive = the rest.

Tests used:
Assay in all cases: NCI-60 one-dose screen, 48 h (100 = growth as untreated, 0 = no growth, -100 = all killed)
Settings in all cases: 10 µM unless noted
SR leukemia = test system: SR leukemia
RPMI-8226 leukemia = test system: RPMI-8226 leukemia
OVCAR-8 ovarian = test system: OVCAR-8 ovarian
OVCAR-5 ovarian = test system: OVCAR-5 ovarian
OVCAR-4 ovarian = test system: OVCAR-4 ovarian
SK-OV-3 ovarian = test system: SK-OV-3 ovarian
IGROV1 ovarian = test system: IGROV1 ovarian
OVCAR-3 ovarian = test system: OVCAR-3 ovarian
HS 578T breast = test system: HS 578T breast
NCI/ADR-RES ovarian = test system: NCI/ADR-RES ovarian

Measured: growth

COC(=O)CCSC1=C(C)C(=O)c2ccccc2C1=O
inactive: SR leukemia 71% | RPMI-8226 leukemia 45.3% | OVCAR-8 ovarian 85.8% | OVCAR-5 ovarian 104% | OVCAR-4 ovarian 75.6% | SK-OV-3 ovarian 97.7% | IGROV1 ovarian 80.8% | OVCAR-3 ovarian 69% | HS 578T breast 91.8% | NCI/ADR-RES ovarian 83.5%

O=C(NNc1nc2cc(F)cc(F)c2n2cccc12)c1cccnn1
inactive: SR leukemia 14.8% | RPMI-8226 leukemia 11.8% | OVCAR-8 ovarian 19% | OVCAR-5 ovarian 46.3% | IGROV1 ovarian 13.5% | OVCAR-3 ovarian 14% | HS 578T breast 32%
active: OVCAR-4 ovarian 4.96% | SK-OV-3 ovarian -1.52% | NCI/ADR-RES ovarian 0.935%

Cn1ncc2ncc(-c3ccc4ncc(C#N)c(N5CCc6cc(F)c(Cl)cc65)c4c3)cc21
inactive: SR leukemia 22.3% | RPMI-8226 leukemia 35.8% | OVCAR-8 ovarian 38.8% | OVCAR-5 ovarian 47% | OVCAR-4 ovarian 26.1% | SK-OV-3 ovarian 15% | OVCAR-3 ovarian 29.8% | NCI/ADR-RES ovarian 39.3%
active: IGROV1 ovarian -9.7% | HS 578T breast -1.2%

Cc1ccc(S(=O)(=O)NCCCNc2nccc(-c3[nH]c(-c4ccccc4)nc3-c3ccc(F)c(O)c3)n2)cc1
inactive: SR leukemia 33.8% | RPMI-8226 leukemia 53.7% | OVCAR-8 ovarian 86.7% | OVCAR-5 ovarian 143% | OVCAR-4 ovarian 107% | SK-OV-3 ovarian 117% | IGROV1 ovarian 99% | OVCAR-3 ovarian 132% | HS 578T breast 99.6% | NCI/ADR-RES ovarian 104%

Cc1ccc2c(n1)C(=O)C(Cl)=C(Nc1ccc(C(F)(F)F)cc1)C2=O
active: RPMI-8226 leukemia -8.81% | OVCAR-4 ovarian -96.4% | IGROV1 ovarian -58.2% | OVCAR-3 ovarian -48.6%
inactive: SR leukemia 10.5% | OVCAR-8 ovarian 39.3% | OVCAR-5 ovarian 110% | SK-OV-3 ovarian 82.2% | HS 578T breast 94.1% | NCI/ADR-RES ovarian 87.6%

CCOC(=O)c1c(NC(=O)c2ccc(C(F)(F)F)cc2)sc2c3c(ccc12)OCN(C)C3
active: SR leukemia -29.8% | RPMI-8226 leukemia -36.9% | OVCAR-8 ovarian -48% | OVCAR-3 ovarian 2.17%
inactive: OVCAR-5 ovarian 54.2% | OVCAR-4 ovarian 82.4% | SK-OV-3 ovarian 93.5% | IGROV1 ovarian 41.9% | HS 578T breast 78.7% | NCI/ADR-RES ovarian 51.9%

COc1ccc(/C=N/NC(=O)CSc2nc(-c3cnccn3)cc(-c3cccs3)c2C#N)cc1OC
inactive: SR leukemia 81.8% | RPMI-8226 leukemia 70.5% | OVCAR-8 ovarian 84.7% | OVCAR-5 ovarian 104% | OVCAR-4 ovarian 97.6% | SK-OV-3 ovarian 120% | IGROV1 ovarian 104% | OVCAR-3 ovarian 99% | HS 578T breast 69.8% | NCI/ADR-RES ovarian 96.6%

Clc1ccc2[nH]cc(-c3cncn3CCc3ccc4c(c3)OCO4)c2c1
inactive: SR leukemia 62.1% | RPMI-8226 leukemia 42.5% | OVCAR-8 ovarian 76% | OVCAR-5 ovarian 76.2% | OVCAR-4 ovarian 33% | SK-OV-3 ovarian 81% | IGROV1 ovarian 76.8% | OVCAR-3 ovarian 67.6% | HS 578T breast 69.7% | NCI/ADR-RES ovarian 78.6%

Cc1csc(/N=C(N)/N=C(\N)c2cccnc2)n1
inactive: SR leukemia 45.7% | RPMI-8226 leukemia 86.1% | OVCAR-8 ovarian 89.7% | OVCAR-5 ovarian 92.5% | OVCAR-4 ovarian 98.9% | SK-OV-3 ovarian 77.8% | IGROV1 ovarian 67.9% | OVCAR-3 ovarian 66.7% | HS 578T breast 78.8% | NCI/ADR-RES ovarian 48.4%

COc1ccc(NC(=O)CCCCCCNC(=O)C(O)(O)C(F)(F)F)cc1
inactive: SR leukemia 15% | RPMI-8226 leukemia 25.1% | OVCAR-8 ovarian 22.3% | OVCAR-5 ovarian 31.3% | OVCAR-4 ovarian 77.7% | IGROV1 ovarian 62.4% | OVCAR-3 ovarian 49.1% | HS 578T breast 56.9% | NCI/ADR-RES ovarian 49.8%
active: SK-OV-3 ovarian 4.07%

C=C(C)[C@@H]1CC[C@]2(C(=O)NC3CCCCC3)CC[C@]3(C)[C@H](CC[C@@H]4[C@@]5(C)CC[C@H](N)C(C)(C)[C@@H]5CC[C@]43C)[C@@H]12
active: SR leukemia 1.36%
inactive: RPMI-8226 leukemia 39% | OVCAR-8 ovarian 101% | OVCAR-5 ovarian 115% | OVCAR-4 ovarian 96.4% | SK-OV-3 ovarian 117% | IGROV1 ovarian 113% | OVCAR-3 ovarian 101% | HS 578T breast 95.8% | NCI/ADR-RES ovarian 97.5%

O=C(CSc1nc2ccccc2c(=O)n1-c1ccc(S(=O)(=O)Nc2ccc(Cl)nn2)cc1)Nc1ccc(S(=O)(=O)Nc2ccc(Cl)nn2)cc1
inactive: SR leukemia 87.3% | RPMI-8226 leukemia 108% | OVCAR-8 ovarian 103% | OVCAR-5 ovarian 103% | OVCAR-4 ovarian 101% | SK-OV-3 ovarian 105% | IGROV1 ovarian 107% | OVCAR-3 ovarian 108% | HS 578T breast 106% | NCI/ADR-RES ovarian 103%

O=S(=O)(NCCCNc1nccc(-c2[nH]c(-c3ccccc3)nc2-c2ccc(F)c(O)c2)n1)c1ccc(C(F)(F)F)cc1
active: SR leukemia 1.01%
inactive: RPMI-8226 leukemia 16.2% | OVCAR-8 ovarian 69.7% | OVCAR-5 ovarian 136% | OVCAR-4 ovarian 67.8% | SK-OV-3 ovarian 78.4% | IGROV1 ovarian 63.1% | OVCAR-3 ovarian 33.6% | HS 578T breast 48.9% | NCI/ADR-RES ovarian 89%

C=C1CCc2nc(SCC(=O)O)ccc2N1
inactive: SR leukemia 115% | RPMI-8226 leukemia 114% | OVCAR-8 ovarian 105% | OVCAR-5 ovarian 97.1% | OVCAR-4 ovarian 104% | SK-OV-3 ovarian 98.8% | IGROV1 ovarian 104% | OVCAR-3 ovarian 117% | HS 578T breast 101% | NCI/ADR-RES ovarian 98.8%

O=C(CCCCCCNC(=O)C(O)(O)C(F)(F)F)Nc1ccc(-c2ccccc2)cc1
inactive: RPMI-8226 leukemia 15.1% | OVCAR-4 ovarian 36.6% | IGROV1 ovarian 14.3% | HS 578T breast 33.8%
active: SR leukemia 2.65% | OVCAR-8 ovarian 6.81% | OVCAR-5 ovarian 9.32% | SK-OV-3 ovarian -22.6% | OVCAR-3 ovarian -16.6% | NCI/ADR-RES ovarian 7.74%

NCCNC(=O)c1cccc(COc2ccccc2NC(=O)c2cc(Br)c(Br)[nH]2)c1
active: SR leukemia 8.3%
inactive: RPMI-8226 leukemia 86.8% | OVCAR-8 ovarian 64.6% | OVCAR-5 ovarian 101% | OVCAR-4 ovarian 103% | SK-OV-3 ovarian 136% | IGROV1 ovarian 88% | OVCAR-3 ovarian 103% | HS 578T breast 100% | NCI/ADR-RES ovarian 96.7%

CCOC(=O)c1c(NC(=O)c2cccc(C(F)(F)F)c2)sc2c1CCC(=O)C2
inactive: OVCAR-8 ovarian 19.7% | OVCAR-5 ovarian 40.4% | SK-OV-3 ovarian 82.4% | IGROV1 ovarian 18.4% | OVCAR-3 ovarian 25.8% | HS 578T breast 36.5% | NCI/ADR-RES ovarian 12.5%
active: SR leukemia 8.07% | RPMI-8226 leukemia 7.65% | OVCAR-4 ovarian 0.236%

O=C(/C=C/c1ccccc1)c1cccc(O)c1
active: RPMI-8226 leukemia -17.9%
inactive: SR leukemia 67.5% | OVCAR-8 ovarian 92.3% | OVCAR-5 ovarian 101% | OVCAR-4 ovarian 105% | SK-OV-3 ovarian 107% | IGROV1 ovarian 97.8% | OVCAR-3 ovarian 106% | HS 578T breast 114% | NCI/ADR-RES ovarian 107%

CCCCCCCCCC(=O)NC(C)(C)C(=O)N1CCC[C@H]1C(=O)N[C@@H](CC(C)C)C(=O)N[C@@](C)(CC)C(=O)N[C@@H](CCC(N)=O)C(=O)N[C@H](CCC(N)=O)C(=O)NC(C)(C)C(=O)NC(C)(C)C(=O)N[C@@H](CCC(N)=O)C(=O)N[C@H](CC(C)C)C(=O)N[C@H](CO)CC(C)C
active: SR leukemia -77.5% and 1.34% | RPMI-8226 leukemia -67.5% and -26% | OVCAR-8 ovarian -86.4% and -49.5% | OVCAR-5 ovarian -97.7% and -82.4% | IGROV1 ovarian -87% and 5.72% | OVCAR-3 ovarian -23.8% | HS 578T breast -71.3% and -59% | NCI/ADR-RES ovarian -83% and 0.971%
-20.8% (active) and 50.4% (inactive): OVCAR-4 ovarian
-70.9% (active) and 19.4% (inactive): SK-OV-3 ovarian

C=C(C)[C@@H]1CC[C@]2(C(=O)O)CC[C@]3(C)[C@H](CC[C@@H]4[C@@]5(C)C/C(=C/c6ccccn6)C(=O)C(C)(C)[C@@H]5CC[C@]43C)[C@@H]12
inactive: SR leukemia 29.1% | RPMI-8226 leukemia 13% | OVCAR-8 ovarian 32% | OVCAR-5 ovarian 82.4% | OVCAR-4 ovarian 36.2% | SK-OV-3 ovarian 70.4% | IGROV1 ovarian 51.6% | OVCAR-3 ovarian 40.8% | HS 578T breast 63.6% | NCI/ADR-RES ovarian 37.4%

CNC(=O)c1cc(-c2ccc(NC(=S)Nc3cccc(C(F)(F)F)c3)cc2)nc2cccnc12
inactive: SR leukemia 80.8% | RPMI-8226 leukemia 95.2% | OVCAR-8 ovarian 93.9% | OVCAR-5 ovarian 102% | OVCAR-4 ovarian 96.6% | SK-OV-3 ovarian 105% | IGROV1 ovarian 103% | OVCAR-3 ovarian 109% | HS 578T breast 105% | NCI/ADR-RES ovarian 95.3%

Fc1ccc2nc(-c3cnn4cccnc34)sc2c1
inactive: SR leukemia 78% | RPMI-8226 leukemia 87.6% | OVCAR-8 ovarian 83.5% | OVCAR-5 ovarian 101% | OVCAR-4 ovarian 63.5% | SK-OV-3 ovarian 81% | IGROV1 ovarian 49.2% | OVCAR-3 ovarian 84.2% | HS 578T breast 90.1% | NCI/ADR-RES ovarian 96.6%

COc1ccccc1Cn1cc(C#N)c(N)c1C(=O)c1ccc(Br)cc1
inactive: SR leukemia 112% | RPMI-8226 leukemia 93.7% | OVCAR-8 ovarian 98.3% | OVCAR-5 ovarian 104% | OVCAR-4 ovarian 73.8% | SK-OV-3 ovarian 107% | IGROV1 ovarian 91.6% | OVCAR-3 ovarian 104% | HS 578T breast 94.4% | NCI/ADR-RES ovarian 93.6%

CN(C)S(=O)(=O)c1ccc(-c2nc(C(Cl)Cl)nc3cc(-c4ccc(F)cc4)nn23)cc1
active: SR leukemia 8.24% | RPMI-8226 leukemia 7.75% | OVCAR-8 ovarian 2.7% | SK-OV-3 ovarian 0.219% | IGROV1 ovarian 0.61% | OVCAR-3 ovarian 8.15% | NCI/ADR-RES ovarian 3.66%
inactive: OVCAR-5 ovarian 18.3% | OVCAR-4 ovarian 21.1% | HS 578T breast 20.3%

CC(O)c1cccc(/C(N)=N/C(N)=N/c2nc3ccccc3s2)c1 (stereo not given)
inactive: SR leukemia 82.3% | RPMI-8226 leukemia 67.3% | OVCAR-8 ovarian 97.2% | OVCAR-5 ovarian 100% | OVCAR-4 ovarian 105% | SK-OV-3 ovarian 105% | IGROV1 ovarian 92.5% | OVCAR-3 ovarian 102% | HS 578T breast 91.9% | NCI/ADR-RES ovarian 95.6%

Cc1[nH]c(C(=O)Nc2ccccc2OCc2cccc(C(=O)NCCN)c2)cc1Cl
inactive: RPMI-8226 leukemia 89.6% | OVCAR-8 ovarian 84.7% | OVCAR-5 ovarian 97% | OVCAR-4 ovarian 102% | SK-OV-3 ovarian 101% | IGROV1 ovarian 94.5% | OVCAR-3 ovarian 109% | HS 578T breast 102% | NCI/ADR-RES ovarian 99.4%
active: SR leukemia -3.39%
